Data reported in PubChem BioAssay.
Active and inactive are the calls of the source.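 How the source made its calls, unless noted: active means inhibition above 20% together with a positive visual image hit; inconclusive means visual image hit but inhibition not above 20%; inactive means no visual image hit.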

What was measured:
[1] = inhibitors of TNFa-induced NFkB p65 translocation, primary screen, imaging, HUVEC, MLSMR starter and 10KST1 sets (AID 438); conditions: HUVEC TNFa-induced p65 nuclear translocation; cell count: measured here: nuclei count (cytotoxicity indicator), at 2.08 µM; inhibition: at 2 µM, stronger effect = higher value, 0% TNFa-plus-vehicle, 100% no-TNFa wells;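 further: compound added about 3h40 before a 20 min TNFalpha stimulation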;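 on inhibition: signal is the nuclear over cytoplasmic p65 intensity ratio per well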
[2] = reduction of polyQ htt aggregates in cells – imaging, exon1htt(103Q)mCFP cells, high-content imaging, primary screen (AID 483;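 active means visual image review flags a hit and inhibition of aggregation exceeds 20%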;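 further: compound exposure lasted 3 days before fixation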;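 on nuclei count: percent of the per-plate median nuclei count of sample wells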); conditions: exon1htt(103Q)mCFP cell line, aggregate imaging, at 2 µM; inhibition of aggregation: stronger effect = higher value; nuclei count: measured here: cell count, toxicity
[3] = endothelial E-selectin expression blockers – imaging, HUVEC, immunofluorescence, MLSMR starter and 10KST1 sets, primary screen (AID 487;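 active means visually confirmed hit in the image check and inhibition above 20%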;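 on inhibition: signal is fraction of cell area covered by stained E-selectin grains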;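 on nuclei count: 100% = median nuclei count of all wells on the same plate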); conditions: HUVEC TNFalpha-induced E-selectin immunofluorescence imaging, at 2 µM; inhibition: stronger effect = higher value; nuclei count: measured here: cell number, toxicity
[4] = target: Voltage-gated potassium channel subunit beta-2 (Rattus norvegicus) (UniProt P62483); experiment: inhibitors of rat Kvbeta2 reductase activity – biochemical, NADPH fluorescence, primary screen (AID 622;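 active means fluorescence slope higher than the sample average by over 3 SD, cut at about -0.22 in these data, passing the limit was not always enough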;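 further: slope of raw intensity against log time taken from 70 to 1610 s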); conditions: recombinant KvBeta, 4-cyanobenzaldehyde reduction, at 10 µM, stronger effect = higher value
Sequence of Voltage-gated potassium channel subunit beta-2 (Rattus norvegicus) (P62483 whole entry, looked up): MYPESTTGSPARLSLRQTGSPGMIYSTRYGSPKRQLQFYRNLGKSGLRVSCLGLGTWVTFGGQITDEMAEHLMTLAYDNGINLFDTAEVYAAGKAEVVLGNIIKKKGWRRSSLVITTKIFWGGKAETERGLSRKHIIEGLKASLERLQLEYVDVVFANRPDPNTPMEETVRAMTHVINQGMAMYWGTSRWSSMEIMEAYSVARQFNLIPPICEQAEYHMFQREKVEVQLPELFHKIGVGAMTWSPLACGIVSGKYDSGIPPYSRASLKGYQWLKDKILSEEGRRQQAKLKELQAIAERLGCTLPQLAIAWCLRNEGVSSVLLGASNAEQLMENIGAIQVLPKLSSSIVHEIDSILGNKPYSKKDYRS

[5] = target: Voltage-gated potassium channel subunit beta-2 (Rattus norvegicus) (UniProt P62483); experiment: enhancers of rat Kvbeta2 NADPH turnover – biochemical, NADPH fluorescence, primary screen (AID 623;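 active means NADPH fluorescence slope more negative than the mean of all samples by about 3 SD, 99.7% confidence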;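 further: fluorescence intensity change per second fitted from 20 to 320 s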); conditions: Recombinant KvBeta, NADPH fluorescence decrease slope, 10 min; at 10 µM; stronger effect = lower value
[6] = target: Alpha-2C adrenergic receptor (Homo sapiens) (UniProt P18825); experiment: compounds altering alpha2C-coupled GIRK flux – cell-based, HEK293 alpha2C/GIRK1/2, thallium flux, primary screen (AID 624;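 active means fluorescence slope after compound addition differing from the mean of all screened samples at 99.7% confidence, in either direction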;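 further: slope of fluorescence ratio to pre-addition baseline per second over 15 to 24 s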); conditions: thallium flux BTC fluorescence, at 10 µM, actives lie on both sides
Sequence of Alpha-2C adrenergic receptor (Homo sapiens) (P18825 whole entry, looked up): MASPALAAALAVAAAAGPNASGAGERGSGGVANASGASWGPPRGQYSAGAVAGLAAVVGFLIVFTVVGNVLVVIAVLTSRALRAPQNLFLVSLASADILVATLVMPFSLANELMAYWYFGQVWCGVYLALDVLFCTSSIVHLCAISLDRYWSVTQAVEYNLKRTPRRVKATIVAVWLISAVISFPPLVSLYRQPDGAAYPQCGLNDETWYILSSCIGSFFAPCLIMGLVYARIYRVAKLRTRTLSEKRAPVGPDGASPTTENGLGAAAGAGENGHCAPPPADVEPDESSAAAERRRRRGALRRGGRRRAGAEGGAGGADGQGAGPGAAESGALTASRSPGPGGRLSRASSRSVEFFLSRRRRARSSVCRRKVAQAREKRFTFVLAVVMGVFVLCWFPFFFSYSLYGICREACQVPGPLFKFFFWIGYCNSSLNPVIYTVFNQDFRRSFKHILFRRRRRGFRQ

[7] = blockers of RIG-like receptor reporter activation – cell-based, Sendai virus stimulus, luciferase, 10K MLSCN set, TLR/RLR signaling modifier project, primary screen (AID 602276;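 active means inhibition at or above 50% at 10 µM; inactive means inhibition below 50%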;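 further: firefly luciferase from ISG56 promoter only with Renilla not read in this screen; 0% = Sendai virus plus DMSO and 100% = medium plus DMSO without virus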); conditions: HEK293 RL24 IRF3 luciferase reporter, at 10 µM, stronger effect = higher value
[8] = TLR3 IRF3 reporter activation blockers – cell-based, poly I:C stimulus, luciferase, 10K MLSCN set, primary screen (AID 602277;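 active means inhibition of the reporter signal at or above 50%; inactive means inhibition below 50%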); conditions: HEK293-TLR3 RL24 IRF3 luciferase reporter, at 10 µM, stronger effect = higher value

| Compound | cell count [1] | inhibition [1] | inhibition of aggregation [2] | nuclei count [2] | inhibition [3] | nuclei count [3] | fluorescence slope [4] | NADPH fluorescence slope [5] | slope [6] | inhibition [7] | inhibition [8] |
| --- | --- | --- | --- | --- | --- | --- | --- | --- | --- | --- | --- |
| O=C(O)C1CC=CCC1C(=O)Nc1cccc(C(=O)N2CCCCC2)c1 (stereo not drawn) | 419 | 6.1% (inactive) | -11.9% (inactive) | 109% | -158% (inactive) | 115% | -0.427 (inactive) | -4.3e-05 (inactive) | 0.00595 (inactive) | 0.562% (inactive) | -0.512% (inactive) |
| CSc1ccccc1N=CC1=C(O)CC(C)(C)CC1=O | 483 | 7.1% (inactive) | 2.4% (inactive) | 104% | -4.9% (inactive) | 119% | -0.461 (inactive) | -0.000148 (inactive) | 0.00576 (inactive) | 5.59% (inactive) | 17.7% (inactive) |
| O=C(c1ccco1)N1CCN(/C(=N/S(=O)(=O)c2cccs2)c2ccccc2Cl)CC1 | 852 | -5.6% (inactive) | 2.4% (inactive) | 103% | 33.2% (inactive) | 95.1% | -0.491 (inactive) | -5.1e-05 (inactive) | 0.00477 (inactive) | -2.11% (inactive) | 12.2% (inactive) |
| Cc1ccc2nc(NC(=O)C3CCCN(S(=O)(=O)c4cccc5nonc45)C3)sc2c1 (stereo not drawn) | 266 | -13.5% (inactive) | 9.4% (inactive) | 91% | -3.1% (inactive) | 70.9% | -0.304 (inactive) | 2.8e-06 (inactive) | 0.00386 (inactive) | 14.7% (inactive) | -5.96% (inactive) |
| Cc1nc2sc(C(c3cccs3)N3CCC(C(N)=O)CC3)c(O)n2n1 (stereo not drawn) | 625 | -3.9% (inactive) | -7.5% (inactive) | 105% | -47.4% (inactive) | 120% | -0.565 (inactive) | -4.6e-05 (inactive) | 0.00644 (inactive) | 14.6% (inactive) | 32.7% (inactive) |
| CC(C)(C)C(=O)CCN1C(=O)C2(OCCO2)c2ccccc21 | 702 | -4.9% (inactive) | -30.1% (inactive) | 118% | -140% (inactive) | 123% | -0.497 (inactive) | -2.7e-05 (inactive) | 0.00626 (inactive) | 11.4% (inactive) | 22.3% (inactive) |
| Cc1cccc(Nc2nc(N)nc(CN3CCC(C(N)=O)CC3)n2)c1C | 720 | -4.3% (inactive) | -5.8% (inactive) | 108% | -35% (inactive) | 123% | -0.628 (inactive) | -2.1e-05 (inactive) | 0.0067 (inactive) | -22.9% (inactive) | -60.3% (inactive) |
| C=CCNC(=O)c1cc(-c2ccccc2O)on1 | 856 | -0.5% (inactive) | -0.2% (inactive) | 109% | -63.2% (inactive) | 113% | -0.588 (inactive) | -1.8e-05 (inactive) | 0.0069 (inactive) | -22.6% (inactive) | -96.4% (inactive) |
| O=C(NC1CCCC1)C(c1cccs1)N(C(=O)c1ccno1)c1ccccc1 (stereo not drawn) | 648 | -3.2% (inactive) | -3.9% (inactive) | 101% | 38.6% (inactive) | 94.7% | -0.607 (inactive) | -4.3e-05 (inactive) | 0.00635 (inactive) | 3.89% (inactive) | 21.8% (inactive) |
| CC(C)c1nnc(NC(=O)CCC(=O)NCc2ccc3c(c2)OCO3)s1 | 571 | 11.2% (inactive) | -5.1% (inactive) | 95.8% | 21.4% (inactive) | 97.3% | -0.404 (inactive) | -4.6e-05 (inactive) | 0.00581 (inactive) | 14.1% (inactive) | 13.8% (inactive) |
| COc1cccc(S(=O)(=O)Nc2ccc(C(=O)N3CCN(C(=O)c4ccco4)CC3)cc2)c1 | 448 | -3.9% (inactive) | -8% (inactive) | 108% | -65.5% (inactive) | 124% | -0.507 (inactive) | -3.8e-05 (inactive) | 0.00603 (inactive) | 8.1% (inactive) | 7.91% (inactive) |
| O=C(NCCCCNC(=O)c1c(F)c(F)c(F)c(F)c1F)c1c(F)c(F)c(F)c(F)c1F | 778 | 1% (inactive) | 10.7% (inactive) | 104% | -48.4% (inactive) | 110% | -0.308 (inactive) | 3.6e-05 (inactive) | 0.00647 (inactive) | 12.8% (inactive) | 20% (inactive) |
| CCCCOc1ccc(C(=O)N2CCC(C)CC2)cc1 | 323 | 7.9% (inactive) | -8.4% (inactive) | 99.9% | -13.8% (inactive) | 87% | -0.434 (inactive) | -5.1e-05 (inactive) | 0.00442 (inactive) | -4.61% (inactive) | -21% (inactive) |
| CCc1c(C)nc2ncnn2c1NCCc1ccc(OC)c(OC)c1 | 447 | -1.6% (inactive) | -8% (inactive) | 95.4% | 7.1% (inactive) | 97.7% | -0.323 (inactive) | -7.8e-05 (inactive) | 0.00477 (inactive) | 8.69% (inactive) | -1.81% (inactive) |
| COc1ccc2c(c1)C(C)=CC(C)(C)N2C(=O)C(C)N1C(=O)c2ccccc2C1=O (stereo not drawn) | 637 | 4.5% (inactive) | 7.1% (inactive) | 108% | 21.2% (inactive) | 118% | -0.612 (inactive) | -1.8e-05 (inactive) | 0.00489 (inactive) | 5.4% (inactive) | 5.89% (inactive) |
| CCC1CCc2c(sc3ncnc(N4CCOCC4)c23)C1 (stereo not drawn) | 588 | -4.4% (inactive) | -3.1% (inactive) | 25.7% | -4% (inactive) | 114% | -0.469 (inactive) | -4.6e-05 (inactive) | 0.00589 (inactive) | -6.27% (inactive) | 13.8% (inactive) |
| CCCC(=O)Nc1cccc(NC(=O)CN2CCN(c3ccccc3OC)CC2)c1 | 693 | -15.2% (inactive) | 17.6% (inactive) | 98.8% | -61.4% (inactive) | 104% | -0.481 (inactive) | -4.6e-05 (inactive) | 0.00587 (inactive) | -1.32% (inactive) | 11.7% (inactive) |
| COc1ccc(-n2nnnc2SCC(=O)c2ccc(O)c(O)c2)cc1 | 344 | -6.5% (inactive) | 20.5% (inactive) | 91.8% | -74.4% (inactive) | 112% | -0.487 (inactive) | -0.000117 (inactive) | 0.00395 (inactive) | 13.7% (inactive) | 16.9% (inactive) |
| CCCSC1=C(C#N)C(c2cc(OC)ccc2OC)CC(=O)N1 (stereo not drawn) | 674 | 5.8% (inactive) | 10.8% (inactive) | 114% | -61.3% (inactive) | 116% | -0.518 (inactive) | -4.2e-05 (inactive) | 0.00728 (inactive) | 18.1% (inactive) | 25.8% (inactive) |
| Cc1cc2c(cc1C)C(=O)NC(C)(C)C2 | 417 | -1.1% (inactive) | -12.1% (inactive) | 108% | -20.1% (inactive) | 120% | -0.375 (inactive) | 6.6e-05 (inactive) | 0.01 (inactive) | -1.09% (inactive) | 0.395% (inactive) |
| CCc1nnc(NC(=O)c2ccc(COc3ccc(C)cc3)o2)s1 | 312 | -1.9% (inactive) | 6.3% (inactive) | 109% | 7.7% (inactive) | 110% | -0.468 (inactive) | -0.00028 (inactive) | 0.00745 (inactive) | -17.4% (inactive) | 99.8% (active) |
| Cn1c(=O)c2c(-c3ccccc3)n(CCCN3CCOCC3)cc2n(C)c1=O | 953 | 7.9% (inactive) | -17.3% (inactive) | 108% | -6.9% (inactive) | 102% | -0.574 (inactive) | -2.7e-08 (inactive) | 0.00936 (inactive) | -9.43% (inactive) | -18.1% (inactive) |
| CCOCCCNC(=O)Cn1cc2c(n1)CCCCC2 | 486 | -2.3% (inactive) | 19.4% (inactive) | 88.9% | -25.4% (inactive) | 109% | -0.605 (inactive) | -1.2e-05 (inactive) | 0.00693 (inactive) | 3.75% (inactive) | 19.9% (inactive) |
| Cn1c(Cc2ccccc2)nnc1SCC(=O)c1ccc(Br)s1 | 180 | 0.4% (inactive) | 16.7% (inactive) | 94.8% | -8.9% (inactive) | 98.1% | -0.596 (inactive) | -1.4e-05 (inactive) | 0.00563 (inactive) | 6.15% (inactive) | 10.8% (inactive) |
| CCCCn1nnc(NC(=O)Cc2ccc(Cl)cc2)n1 | 618 | 7.7% (inactive) | 23.9% (inactive) | 91.6% | -66% (inactive) | 106% | -0.44 (inactive) | -6.8e-05 (inactive) | 0.00393 (inactive) | 1.51% (inactive) | 19.5% (inactive) |
| Cc1cccc(NC(=O)c2ccc3ccccc3n2)n1 | 408 | -4.5% (inactive) | 0.8% (inactive) | 86.6% | -50.9% (inactive) | 95.8% | -0.303 (inactive) | -1.5e-05 (inactive) | 0.0061 (inactive) | -11.1% (inactive) | -91.5% (inactive) |
| CCCn1c(=O)c2ccccc2n2c(SCCOc3ccccc3F)nnc12 | 574 | -10.2% (inactive) | 4.4% (inactive) | 85.2% | 0.6% (inactive) | 156% | -0.477 (inactive) | 4.6e-05 (inactive) | 0.00598 (inactive) | -3.21% (inactive) | -3.55% (inactive) |
| CC(C)OC(=O)CSc1nnc(-c2ccc(O)cc2)n1Cc1ccccc1 | 289 | -1% (inactive) | 12.9% (inactive) | 106% | -57.2% (inactive) | 105% | -0.415 (inactive) | -4.5e-05 (inactive) | 0.00549 (inactive) | 20.3% (inactive) | 16.8% (inactive) |
